Bioassay records: PubChem BioAssay, National Center for Advancing Translational Sciences (NCATS)
TDP1 cell CPT – growth inhibition of DT40 Tdp1-/-;hTDP1 cells with camptothecin (screen for TDP1 inhibitors) | AID 686979 | Potency, µM (highest dose often 46.2 µM), inactives show top-dose activity change, negative = growth inhibition, actives largely listed as inhibitors | 420,000 tested, 12% active | chicken DT40 Tdp1-/-;hTDP1 cells + 20 nM CPT, ATP luminescence, 48 h; note: potency is the fitted concentration of half-maximal effect; nearly all actives have a fitted effect of over 55% in size
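Cell growth measured by CellTiter-Glo luminescence after a minimum 48 h, 37 C compound exposure with 20 nM CPT in Tdp1-knockout DT40 cells stably expressing hTDP1, seeded 400/well; qHTS titration format.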
IL1B secr inh – blocks inflammasome-driven IL-1 beta release | THP-1 LPS/ATP IL-1B secretion, AlphaLISA, 16 h; stronger effect = lower value | AID 743279 | activity change, % at 57.5 µM | 360,000 tested, 4.7% active; in the data active = activity change below about -50%; inconclusive = mostly about -30% to -49%
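THP-1 cells pretreated 1 hr with compounds (up to 57.5 uM final), then stimulated with LPS (250 ng/mL final) plus ATP (1.25 mM final); secreted IL-1B measured by AlphaLISA after 16 hr, decreased signal indicating inhibition.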
HT1080NT lethal – kills 2HG-producing HT-1080-NT fibrosarcoma cells. Potency, µM (top dose mostly 46.1 µM), for the others: at the highest dose activity, negative = less viability, most hits filed as cytotoxic. AID 686970. HT-1080-NT fibrosarcoma viability, CellTiter-Glo ATP luminescence, 48 h. 360,000 tested, 1.6% active;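 note: NT is the 2HG producing partner of a matched IDH1 knockdown line; potency is the fitted concentration of half-maximal effect; 0% = DMSO-treated cells and -100% = media-only wells without cells; nearly all actives have a fitted effect of over 55% in size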
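HT-1080-NT; 750 cells/well; 5% FBS RPMI; 48 h compound, 37 degrees C; CellTiter-Glo luminescence; curve fitting and curve-class assignment.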
HT1080 IDH1KD tx – toxicity to HT-1080 IDH1 knockdown cells (counter line). HT-1080 IDH1 knockdown viability, ATP luminescence, 48 h. Potency, µM (series often up to 46.1 µM), for inactives: at the highest dose activity, negative = toxicity, hits mostly cytotoxic. 360,000 tested, 2% active. AID 686971;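 note: potency is the fitted concentration of half-maximal effect; 0% = DMSO wells and -100% = cell-free medium wells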
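Using the IDH1-knockdown HT-1080 line run in the same batch and compound series as the NT line, viability after 48 h at 37 °C was determined by CellTiter-Glo luminescence and expressed as % activity.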
TDP1 cell noCPT – qHTS for Inhibitors of human tyrosyl-DNA phosphodiesterase 1 (TDP1): qHTS in cells in absence of CPT | AID 686978, 2013 | 420,000 tested, 15% active | Potency, µM (top dose mostly 46.2 µM), without a hit: at the top dose activity change, negative = growth inhibition, most hits filed as inhibitors | DT40 Tdp1-/- hTDP1 cells, no CPT, ATP luminescence, 48 h; note: potency is the fitted concentration of half-maximal effect; nearly all actives have a fitted effect of over 55% in size
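Chicken DT40 Tdp1-/- cells stably complemented with human TDP1 were seeded at 400 cells/well with DMSO in place of 20 nM camptothecin. After compound pinning, cells grew at least 48 hr at 37 °C; viability read by CellTiter-Glo luminescence.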
* hit, by the source's call; ? = inconclusive; . = not tested or not shown; [ ] = remark or other dose. Rows were chosen to be rich in hits. Some 19% of all compounds tested hit in one or more screens of this group. Unless noted, calls come from the whole dose curve; as a rule, active = well fitted curve in the direction sought with a large enough effect; inconclusive = small, poorly fitted or top-dose-only effect, or another doubt; inactive = no such curve, though single readings can be large; an effect the other way counts as inactive or inconclusive. Unless noted, % is set by controls: 0 for no effect and ±100 for the full control effect.

SMILES	TDP1 cell CPT	IL1B secr inh	HT1080NT lethal	HT1080 IDH1KD tx	TDP1 cell noCPT
Nc1nnc(CSCc2ccc(F)cc2)s1	-3%	-6	6%	7%	-4%
N#Cc1ccc(OCC(O)CN2CCN(C(c3ccccc3)c3ccccc3)CC2)cc1 (stereo unspecified)	?	-20	?	-28%	18µM*
CC(=O)Nc1nc(-c2ccc3c(c2)OCO3)cs1	?	-53*	9%	1%	-14%
CCc1ccc(N(C(=O)c2snc(C(N)=O)c2N)C(C(=O)NCC2CCCO2)c2cccs2)cc1 (stereo unspecified)	?	14	-2%	-25%	21µM*
O=C(CCCN1CCOCC1)c1ccc2c(c1)OCCO2	-29%	4	-14%	14%	-11%
NC(=O)c1cc([N+](=O)[O-])ccc1NCc1ccc(N)cc1	?	-17	0%	3%	?
CSc1nc2ccc(NC(=O)c3c(-c4ccccc4)noc3C)cc2s1	-3%	-65*	-4%	-12%	?
COc1ccc(/C=N\NC(=O)c2cc(O)c(O)c(O)c2)cc1COc1ccc(C(=O)OCC(C)C)cc1	?	58	-18%	-21%	21µM*
Cc1cccc(CN2CCC(C(=O)Nc3cccc(-c4cscn4)c3)CC2)n1	?	-6	-5%	-5%	23µM*
COc1ccc(S(=O)(=O)N(CCCN2CCCC2=O)Cc2cc3c(C)cc(C)cc3[nH]c2=O)cc1	?	-54*	5%	-1%	?
CN(C(=O)COc1ccc(Br)cc1Cl)C1CCCCC1	?	-52*	-9%	-17%	?
Cc1cccc(N(C(=O)c2snc(C(N)=O)c2N)C(C(=O)NCC2CCCO2)c2cccs2)c1 (stereo unspecified)	-88%	13	-2%	-2%	0.41µM*
Cc1cc(=S)cc(C)n1CCCn1ccnc1	0%	9	11%	3%	6%
COc1ccc(-c2c(-c3ccc(O)cc3O)n[nH]c2C)cc1OC	?	16	?	?	18µM*
COCCNC(=S)N/N=C(\C)CCc1ccc2c(c1)OCO2	-30%	24	-4%	15%	-26%
COc1ccc(-n2ncc3c(=O)n(CC(=O)Nc4ccc5c(c4)OCCO5)cnc32)cc1	-21%	10	-30%	-11%	?
CCOC(=O)C1(Cc2cccc(F)c2)CCN(Cc2cnc(C)s2)CC1	26µM*	9	-4%	0%	23µM*
Cc1cccc(C(=O)NC(=S)Nc2ccc(S(=O)(=O)N3CCN(C)CC3)cc2)c1	?	0	-24%	-16%	23µM*
CCOc1ccc(OC(=O)c2c(-c3ccccc3Cl)noc2C)cc1	?	.	.	.	21µM*
CCOC(=O)C1=C(N)n2c(s/c(=C\c3cccs3)c2=O)=C(C(=O)OCC)C1c1cccs1 (stereo unspecified)	4.1µM*	43	?	2.6µM*	6.5µM*
CCN1C(=O)[C@H]2[C@@H](c3ccc(-c4cccc(Cl)c4)c(OC)c3)N3CCC[C@@]3(C(=O)OC)[C@H]2C1=O	13µM*	-51*	?	-11%	9.2µM*
CCN(C(=S)Nc1cc(S(=O)(=O)N2CCOCC2)ccc1Cl)c1cccc2ccccc12	18µM*	9	-5%	-6%	?
OC(COc1ccccc1)CN1CCN(C(c2ccccc2)c2ccccc2)CC1 (stereo unspecified)	?	?	-8%	-16%	?
COc1ccc(OC)c(CNc2nc3ccccc3n2CCN2CCCCC2)c1	?	-17	?	?	?
O=S(=O)(c1ccc(Br)cc1)c1nc(-c2ccco2)oc1NCCCn1ccnc1	?	-21	-16%	?	-23%
SMILES	TDP1 cell CPT	IL1B secr inh	HT1080NT lethal	HT1080 IDH1KD tx	TDP1 cell noCPT
COc1ccc(NC(=O)C[C@H]2C(=O)N(c3ccc(Br)cc3)C[C@@H]2c2ccc(OC)cc2)cc1	?	-27	-16%	-12%	21µM*
O=C(CC(C(=O)O)c1cccc(Cl)c1)c1ccccc1 (stereo unspecified)	-25%	0	-7%	0%	9%
CCCOc1ccc(NC(=O)C(=O)NCCCn2ccnc2)cc1	-19%	35	16%	19%	-5%
CCCCN(C)c1c(C)nc2ccc(C(=O)NCc3ccc4c(c3)OCO4)cn12	?	-12	-17%	-5%	23µM*
CCC(=O)c1ccc(OCC(=O)OCC(=O)N2CCc3ccccc32)cc1	14%	18	1%	2%	-1%
Cc1ccc(Cl)cc1-n1ncc2c(NCCC3=CCCCC3)ncnc21	16µM*	.	.	.	?
C[C@H](CO)N1C[C@H](C)[C@@H](CN(C)S(=O)(=O)c2ccccc2)Oc2ccc(NC(=O)NC3CCCCC3)cc2C1=O	?	-1	-2%	-5%	21µM*
COc1cc(CNc2ccccc2)c([N+](=O)[O-])cc1OC	?	-5	6%	6%	-26%
CCOC(=O)c1ccc(NC(=O)c2nc[nH]c2C(=O)NC[C@@H](C)O)cc1	6%	-18	-4%	-9%	-22%
O=C(NC1CCCCC1)C(c1ccncc1)N(C(=O)c1csnn1)c1ccc(F)cc1 (stereo unspecified)	-11%	-18	15%	-5%	-9%
O=C(NNC(=S)Nc1ccccc1)c1ccc2ncccc2c1	0%	-11	12%	20%	-24%
O=C(Nc1ccccc1)OCCOc1ccccc1Br	?	-11	15%	11%	4%
CN(CC(=O)Nc1ccccc1Br)C(=O)c1sccc1-c1ccccc1	?	3	-4%	0%	13µM*
CC(=O)c1ccc(S(=O)(=O)NCC(=O)NC(c2nc3ccccc3[nH]2)C(C)C)cc1 (stereo unspecified)	?	1	-2%	-1%	?
Cc1c(Cl)cccc1NC(=O)CN(C1CCCCC1)S(C)(=O)=O	?	-25	-15%	-3%	-12%
Cc1ccc(C)c(CN2C(=O)c3ccccc3S(=O)c3ccc(C(=O)NCc4ccco4)cc32)c1 (stereo unspecified)	?	.	.	.	16µM*
COc1ccc(/C=C2/CCc3ccccc3C2=O)cc1OC	?	-99*	7%	-13%	?
O=C(c1ccc2c(c1)N(Cc1ccccc1)C(=O)c1ccccc1S2)N1CCCC1	16µM*	-16	9%	2%	9.2µM*
Cc1ccc(CCNC(=O)c2ccc(Nc3nc4ccccc4n4nnnc34)cc2)cc1	?	.	.	.	18µM*
Cc1ccc(C(=O)N2CCN(Cc3ccc4c(c3)OCO4)CC2)c(Cl)c1	8.2µM*	-59*	-10%	16µM*	16µM*
COCC(=O)N/N=C/c1ccc(Sc2nc3ccccc3s2)o1	-19%	1	-7%	-5%	?
COc1ccc(N(C(=O)/C=C\C(=O)Nc2ccc(Cl)cc2)C(C(=O)NCc2ccco2)c2ccc(C)cc2)cc1 (stereo unspecified)	16µM*	.	.	.	18µM*
N#C/C(=C\c1coc2ccc(O)cc2c1=O)C(=O)Nc1nc2ccccc2s1	9.2µM*	13	-8%	-14%	?
